Tau fil binding: tau filament binding; P10636; recombinant tau filaments, thioflavin S fluorescence, 15 h; filaments grown with octadecylsulfate alongside compound; Potency, µM (top dose mostly 57.1 µM), for the others: at the top dose activity change, negative = inhibition; 2% of 71,000 active; AID 596;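 further: actives lower thioflavin S fluorescence by blocking filaments or displacing dye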
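Assay mix: 1 uM His-tagged tau, 30 uM sodium octadecylsulfate, thioflavine S dye in HEPES/NaCl/DTT buffer. Compound is added prior to the inducer. Fluorescence after 15 h at 37 C.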
15-hLO inh: inhibitors of human 15-lipoxygenase (ALOX15); P16050; purified 15hLO-1, xylenol orange hydroperoxide absorbance; Potency, µM (titrated, usually from 57.1 µM), for inactives: at the highest dose activity change, negative = inhibition, most hits filed as inhibitors; 1.4% of 74,000 active; further: nearly all actives have a fitted effect of over 55% in size
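Purified human 15hLO-1 (40 nM final) in 25 mM Hepes pH 7.5, 0.01% Triton X-100 was preincubated with compound 15 min at room temperature, then reacted 6 min with 50 uM arachidonic acid; hydroperoxide detected by Fe-XO, 573/405 nm absorbance ratio.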
PK Bst: alters activity of Bacillus stearothermophilus pyruvate kinase; purified pyruvate kinase, luminescence ATP production; ribose 5-phosphate activator present at AC10; Potency, µM; 1.2% of 51,000 active; in the data active means potency below about 11 µM; inconclusive means mostly about 12 µM to 25 µM;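 the screen sought inhibitors and activators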;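 further: scaled between full activation by ribose 5 phosphate and full inhibition by luteolin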
Hsp90 Hop PPI: changes Hsp90-Hop TPR2A binding signal, up or down | AlphaScreen TPR2A-His6 binding biotin-Hsp90 C-terminal peptide | 0.44% of 71,000 active | Potency, µM (top dose mostly 57 µM), inactives show at the highest dose activity change, negative = inhibition; active means well fitted curve in either direction with a large enough effect; inconclusive means small, poorly fitted or top-dose-only effect, or another doubt
ERK AVP inh: blocks ERK signaling stimulated by vasopressin. HEK293-V1b, vasopressin-stimulated pERK AlphaScreen. Potency, µM (doses to about 57.5 µM), without a hit: at the top dose activity, negative = inhibition, most hits filed as inhibitors. 0.99% of 72,000 active; further: nearly all actives have a fitted effect of over 55% in size
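qHTS, compounds titrated on V1b-expressing HEK293 cells. Preincubation 30 min at 37C, vasopressin 25 nM for 5 min, lysis 10 min, bead incubation 5 hr at room temperature.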
Luciferase inh: inhibitors of firefly luciferase; Potency, µM (series often up to 57.1 µM), inactives show at the highest dose activity change, negative = inhibition, actives largely listed as inhibitors; P08659; purified firefly luciferase, luminescence, 8 min; AID 411; 2.2% of 72,000 active; further: nearly all actives have a fitted effect of over 40% in size
Target sequence (P08659 whole entry, looked up): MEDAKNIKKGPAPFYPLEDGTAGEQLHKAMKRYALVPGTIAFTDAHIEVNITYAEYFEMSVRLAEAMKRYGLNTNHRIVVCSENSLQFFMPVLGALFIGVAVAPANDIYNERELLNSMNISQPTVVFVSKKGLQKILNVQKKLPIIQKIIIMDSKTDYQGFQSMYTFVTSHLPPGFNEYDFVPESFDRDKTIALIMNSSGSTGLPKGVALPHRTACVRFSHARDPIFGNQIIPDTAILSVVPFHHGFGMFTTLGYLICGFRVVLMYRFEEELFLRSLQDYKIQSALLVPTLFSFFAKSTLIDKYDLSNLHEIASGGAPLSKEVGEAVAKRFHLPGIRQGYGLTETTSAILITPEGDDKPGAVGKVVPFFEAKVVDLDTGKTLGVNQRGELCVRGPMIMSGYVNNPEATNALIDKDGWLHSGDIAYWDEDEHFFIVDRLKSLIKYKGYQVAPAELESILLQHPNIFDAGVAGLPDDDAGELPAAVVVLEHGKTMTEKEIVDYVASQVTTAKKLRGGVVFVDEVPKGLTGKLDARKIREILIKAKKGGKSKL
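qHTS concentration-response profiling: light output of P. pyralis luciferase with luciferin and 10 uM ATP, imidazole buffer pH 7.2. Read by luminescence after 8-min room-temperature incubation.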
* marks the source's active call; other numbers are inactive results; i = inactive; ? = inconclusive; . = no result given; [ ] = remark or other dose. Sampled rows, rich in hits. Any-hit rate of the full collection: about 6.1%. Unless noted, the call rests on the fitted dose curve; in most records, active means well fitted curve in the direction sought with a large enough effect; inconclusive means small, poorly fitted or top-dose-only effect, or another doubt; inactive means no such curve, though single readings can be large; an effect the other way counts as inactive or inconclusive. Unless noted, on the % scale 0 is the no-effect control and ±100 the full control effect; potency means the concentration at half of the fitted maximal effect.

SMILES	Tau fil binding	15-hLO inh	PK Bst	Hsp90 Hop PPI	ERK AVP inh	Luciferase inh
CCOC(=O)C1CCN(C(=O)Nc2ccc3nc(-c4ccco4)c(-c4ccco4)nc3c2)CC1	0.79µM*	5µM*	.	-28%	25µM*	-27%
COC(=O)c1c(C(=O)OC)n(CCCN)c2ccc(C)cc12	-8%	1%	>57	-2%	1%	-33%
CS(=O)(=O)N1CCC2(CC1)CN(c1ncccn1)C2	0%	-7%	.	-3%	-7%	2%[11.4 µM]
COC(=O)c1ccc(C(=O)OC)c(N)c1	5%	7%	>57	3%	19%	-13%
Fc1ccc(-c2nnc(-c3ccc(Cl)cc3)o2)cc1	73%	-1%	.	3%	0%	-2%
CCOC(=O)c1cnc(-n2nc(C)cc2C)nc1Nc1ccc(N(C)C)cc1	13µM*	20%	>57	-25%	?	-5%
COc1ccccc1N1CCN(C(=O)COc2ccc(Cl)cc2)CC1	-12%	-27%	>57	-10%	32µM*	1%
O[C@@H]1[C@@H](OCc2ccccc2)OC[C@H](O)[C@@H]1O	9%[11.4 µM]	3%[11.4 µM]	.	4%[11 µM]	17%[11.5 µM]	1%[11.4 µM]
COc1cccc(Nc2ncc3nc(CCc4ccccc4)c(=O)n(Cc4cccs4)c3n2)c1	-7%	3%	.	1%	-10%	1%[11.4 µM]
C1CCC(C(C[C@@H]2CCCCN2)C2CCCCC2)CC1	-4%[25.6 µM]	1%[25.6 µM]	.	-3%[26 µM]	-3%[25.7 µM]	5%[25.5 µM]
c1ccc(-c2cn3c4c(sc3n2)CCCC4)cc1	42%	-27%	0.33*	-1%	-13%	0.4µM*
COC(=O)C1(C)C=C2C(=C(c3ccccc3)C(=O)C2C)CN1 (stereo not given)	107%	.	.	-3%	-4%	.
c1ccc(-c2nc3cc(Oc4ccc5oc(-c6ccccn6)nc5c4)ccc3o2)nc1	1%	15%	>57	0%	-26%	-7%
COc1ccc(CCN2C(=NC(=O)CCC(=O)O)SC3CS(=O)(=O)CC32)cc1OC (stereo not given)	8%	2%	>57	-3%	-12%	13µM*
CN(C)CCCN1c2ccc(O)cc2Sc2ccc(Cl)cc21	3.2µM*	-13%[11.4 µM]	.	-7%[11 µM]	-5%[11.5 µM]	1%[11.4 µM]
COc1ccc(-c2nn3c(-c4ccccc4)nnc3s2)cc1	203%	-15%	3.4*	1%	?	-2%
CCOC(=O)Cc1c(C)c2ccc(N(CC)CC)cc2oc1=O	272%	-1%	.	25µM*	-13%	-4%
CCOC(=O)c1nn(-c2ccccc2)c(C(=O)OCC)c1N	5%	1%	>57	3%	-23%	-1%
COc1ccc(-n2c(=O)c(-c3cccs3)nc3cnc(N4CCN(C)CC4)nc32)cc1	i	-14%	.	9%	30%	1%[11.4 µM]
O=C(Nc1cccnc1)C1CCCN1S(=O)(=O)c1ccc(Cl)c(Cl)c1 (stereo not given)	-1%	-3%	4.7*	-5%	-3%	2%
O=S(=O)(c1ccccc1)N1CCC2(CC1)CN(c1ccccn1)C2	-6%	5%	.	2%	11%	0%[11.4 µM]
Cc1ccc(-c2cc(C(=O)N3CCCC3)no2)cc1	21%	8%	7.9*	2%	-4%	4µM*
COc1ccc(N/C(C)=C2/C(=O)C(=O)N(CCO)C2c2ccc(Br)cc2)cc1 (stereo not given)	16µM*	-6%	>57	-7%	0%	3%
CN(C)C(=O)c1ccc(-c2ccc3ncnc(NCc4cccnc4)c3c2)cc1	-6%	1%	.	-2%	?	-1%[2.29 µM]
CCCCC(=O)Nc1ccc(Cl)cn1	3%	0%	>57	1%	9%	-1%
SMILES	Tau fil binding	15-hLO inh	PK Bst	Hsp90 Hop PPI	ERK AVP inh	Luciferase inh
CCOc1ccc2nc(C)cc(C(=O)O)c2c1	8%	4%	>57	4%	-11%	2%
COc1ccc(CCCc2nnc(SCC(=O)Nc3ncc(C)s3)o2)cc1	-17%	-9%	i	?	27%	16µM*
COc1cccc(C2CC(c3ccccc3Cl)Nc3ncnn32)c1 (stereo not given)	-10%	10%	8.4*	-1%	-3%	1%
COc1ccc2c(c1)c1nnc(SCC(=O)N3C(C)CCCC3C)nc1n2C (stereo not given)	13µM*	1%	.	2%	?	-1%
COc1ccccc1CNc1nc(-c2ccc(C(=O)N(C)C)cc2)nc2ccccc12	-6%	-5%	.	-8%	-7%	-4%[2.29 µM]
CC(=O)c1c(C)nc(-c2ccc(Cl)cc2)nc1N=CN(C)C	25µM*	-7%	?	1%	-26%	-5%
Cc1cc2nc(-c3ccc(SCC(=O)N4CCN(C(=O)c5ccco5)CC4)nc3)[nH]c2cc1C	20%	-10%	0.79*	-11%	8%	0.63µM*
CC(C)C[C@@H](CC(=O)N[C@H](CC(=O)N[C@@H]1CCNC[C@H]1C(=O)N[C@H](CC(=O)N[C@@H](CCC(=O)O)CC(=O)O)Cc1ccccc1)C(C)C)NC(=O)[C@@H]1CCCC[C@H]1N	1%	.	.	-8%	.	.
O=c1c2c([nH]c3ccc(Br)cc13)CCCC2	12%	-6%	.	-4%	-5%	-2%
CC1=C(/C=C/C(C)=C/C=C/C(C)=C\C=O)C(C)(C)CCC1	6.3µM*	-28%	.	-17%	-3%	.
CN(C)c1ncc2nc(-c3ccc(F)cc3)c(=O)n(C[C@H]3CCCO3)c2n1	24%	-20%	.	-8%	-13%	0%[11.4 µM]
CCCOc1ccc(-c2nnc(-c3ccco3)o2)cc1	28%	-3%	3.4*	1%	11%	10µM*
COc1ccc(-c2csc(NC(C)=O)n2)cc1OC	-4%	?	?	-4%	?	-11%
CCOC(=O)N1CCC(n2c(SCC(=O)NCc3ccccc3)nc3ccccc3c2=O)CC1	9%	-2%	>57	-2%	-1%	2%
c1ccc(-c2ccccn2)nc1	-5%	9%	.	13µM*	9%	4%
CCCS(=O)(=O)NCCc1cc2c(OC)ccc(OC)c2[nH]c1=O	0%	7%	6.4*	?	37%	-4%
CCCCCCCCCCCCC/C=C\[C@@H](O)[C@@H](N)CO	32µM*	40%	.	3%	5%	1%
N[C@H](CCC(=O)NCS(=O)(=O)O)C(=O)O	10%	12%	.	-7%	2%	2%
COc1cc(NC(=O)c2cc(-c3cccs3)on2)cc(OC)c1OC	5%	-10%	>57	3%	-26%	0%
CN(C)S(=O)(=O)c1ccc(C(=O)Nc2ccccc2C(=O)O)cc1	2%	-2%	>11	0%	-20%	?
O=C(Nc1ccccc1)N1CC[C@@]2(CCCN(C(=O)c3csnn3)C2)C1	6%	2%	.	6%	4%	1%[11.4 µM]

Source: PubChem (National Center for Advancing Translational Sciences (NCATS))
